# Hits are enriched below; roughly 4.6% of the tested compounds scored in any of these assays.
# TRHR enhancer = qHTS for Small Molecule Agonists and Allosteric Enhancers of Human TRH Receptor: Primary Screen for Enhancers; TRHR cells, fluo-8 calcium fluorescence, EC20 TRH enhancement; enhancement, % at 2 µM; 0.66% of 360,000 active; AID 493056, 2011; in the data active = enhancement above about 30%; note: 0% is about no effect
# Target sequence (P34981 whole entry, looked up): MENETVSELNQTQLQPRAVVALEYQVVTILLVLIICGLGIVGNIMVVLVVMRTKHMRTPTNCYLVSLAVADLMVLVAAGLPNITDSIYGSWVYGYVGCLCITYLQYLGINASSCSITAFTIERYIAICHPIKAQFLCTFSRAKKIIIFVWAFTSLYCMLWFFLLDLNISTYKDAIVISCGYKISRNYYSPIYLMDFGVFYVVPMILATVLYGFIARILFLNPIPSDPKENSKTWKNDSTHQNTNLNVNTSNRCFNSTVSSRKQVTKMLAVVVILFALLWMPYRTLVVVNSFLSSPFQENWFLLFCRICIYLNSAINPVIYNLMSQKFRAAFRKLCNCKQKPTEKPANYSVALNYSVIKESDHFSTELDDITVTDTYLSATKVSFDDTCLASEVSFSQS
#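 TRHR-expressing cells loaded with fluo-8 calcium dye were read kinetically (ex 480/em 530) during compound addition, then stimulated with an EC20 of TRH (10 nM final). Enhancement of the Gq-mediated intracellular calcium response was scored.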
# Epigenetic reg = Quantitative High-Throughput Screen for Regulators of Epigenetic Control | murine LDR cells, GFP reporter derepression, 30 h | Potency, µM (top dose mostly 53.9 µM), for inactives: top-dose GFP activation, actives largely listed as activators | 0.2% of 280,000 active; active = well fitted activation curve with a large enough effect; inconclusive = small, poorly fitted or top-dose-only effect; note: potency is the fitted concentration of half-maximal effect; % of control where 0% means no effect; nearly all actives have a fitted effect of over 60% in size
#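 Reporter derepression read as number of fluorescent GFP-positive objects, 20-120 um in size, counted by laser-scanning cytometer. Mouse LDR line with an epigenetically silenced CMV-GFP locus; compound incubation 30 h, 37 C.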
# D1 agonist = Allosteric Agonists of the Human D1 Dopamine Receptor: qHTS | D(1A) dopamine receptor (Homo sapiens), P21728 | 1% of 360,000 active | AID 504660, 2011 | activation, % at 2 µM | HEK293 T-REx D1 cells, calcium flux, agonist mode; note: 0% is about no effect
#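 Agonism was scored from calcium flux recorded over 180 s (1 read/s) after pintool compound addition, following a 10-cycle baseline. Cells were inducible force-coupled HEK293 TREx D1, plated overnight at 30 C and loaded with no-wash calcium dye.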
# D1 potentiator = Potentiators of Human D1 Dopamine Receptor: qHTS; HEK293 TREx D1 cells, calcium flux, dopamine EC20 potentiation; potentiation, % at 10 µM; 0.036% of 360,000 active; AID 504651, 2011; in the data active = potentiation above about 30%; note: 0% is about no effect
# D1 antag = Antagonist of Human D 1 Dopamine Receptor: qHTS. HEK293 TREx D1 cells, calcium flux, dopamine EC80; active compounds read low. D(1A) dopamine receptor (Homo sapiens), P21728. 3.2% of 360,000 active. activity change, negative = inhibition, % at 10 µM; in the data active = activity change below about -30%; note: % is set by controls: 0 for no effect and ±100 for the full control effect
#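 Compound effects on dopamine-evoked calcium signalling were measured in tetracycline-induced HEK293 Trex D1 cells. Dopamine at EC80 followed a 180 s compound pre-read, and fluorescence was tracked kinetically for 180 s more.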
# TRHR agonist = qHTS for Small Molecule Agonists and Allosteric Enhancers of Human TRH Receptor: Primary Screen for Agonists. activation, % at 2 µM. 0.18% of 360,000 active. TRHR cells, calcium flux fluo-8, FDSS agonist mode; note: 0% is about no effect
#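 Fluo-8-loaded TRHR cells; 10 s baseline, compound added, kinetic Ca2+ fluorescence read 1/s, agonist mode.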
# * = called active by the depositor; ? = inconclusive; nt = not tested or not shown. Cut-off read from the data, not from the text of the source, unless noted: active = activation above about 30%; inactive = the rest.
SMILES,TRHR enhancer,Epigenetic reg,D1 agonist,D1 potentiator,D1 antag,TRHR agonist
COc1ccc(C(=O)Nc2ccc(NC(=O)c3cccs3)cn2)cc1,4.5,nt,17.2,-8.2,-34.8*,0.7
COc1ccc(S(=O)(=O)N2CCN(CCO)CC2)cc1-c1nnc2c3ccccc3c(C)nn12,-1.7,-1.0%,2.1,-1.4,4.3,0.2
CN1C(=O)/C(=C/c2coc3ccc(O)cc3c2=O)SC1=S,0.7,1.1%,17.4,-3.6,12.9,3.3
COc1ccccc1N1C(=O)CC(N(O)c2ccccc2)C1=O (centres undefined),0.0,1.1%,1.1,-5.7,-4.9,0.5
CCn1c(CN2CCOCC2)nc2cc(NC(=O)c3ccccc3[N+](=O)[O-])ccc21,-2.7,-3.2%,0.6,0.8,-2.6,-0.1
CCc1ccc(/C(C)=N\Nc2ccc([N+](=O)[O-])cc2)cc1,5.3,-0.9%,11.7,-3.2,0.6,5.1
Cc1ccccc1NC(=O)c1sc2nc(N3CCOCC3)c3c(c2c1N)CC(C)(C)OC3,-8.2,-1.0%,-0.1,-3.6,0.9,-0.2
N#CCSc1nc2c(cc1C#N)CCCC2,-1.5,-1.7%,3.8,-3.8,-31.8*,-1.4
C=C(C)CSc1nnc2n(N)c(=O)c3ccccc3n12,-2.7,-0.2%,0.8,14.6,-19.5,-0.4
CSc1cccc(NC(=O)CN2CCN(Cc3ccccc3C)S2(=O)=O)c1,2.8,1.3%,4.0,-2.5,0.1,-0.3
O=C(Oc1ccc(F)cc1)c1nc(SCc2ccccc2F)ncc1Cl,-5.8,1.3%,5.9,0.0,6.0,-0.3
CCn1c(N2CCN(CC(=O)c3ccc(OC)cc3)CC2)nc2ccccc21,1.8,-0.1%,-0.8,-3.4,-50.1*,-0.3
Cc1ccc(/C=N/n2c(-c3cccc(Cl)c3)n[nH]c2=S)o1,-4.4,0.0%,-1.1,-2.4,-34.8*,-0.2
O=C(C1CCCCC1)N1CCCn2c1nc1ccccc12,3.0,0.0%,7.4,-1.3,-45.2*,0.1
O=C1CSC(c2ccccn2)N1c1ccc(Cl)c(Cl)c1 (centres undefined),6.9,-2.7%,9.7,-4.2,5.9,-1.0
CC(=O)Nc1ccc(NC(=O)c2ccccc2CCc2ccccc2)cc1,0.5,-3.5%,3.8,-11.8,-30.9*,-0.9
COc1ccc(-c2nc3cc(C)ccn3c2NCc2ccc3c(c2)OCO3)cc1,-3.3,0.9%,2.6,-0.5,-31.1*,-0.3
COC(=O)c1cccc(NC(=S)Nc2ccc(Cl)c(Cl)c2)c1,-7.3,0.7%,7.4,-3.6,-30.9*,0.4
Cc1c(C(=O)NCc2ccco2)oc2c(F)cccc12,37.0*,nt,0.6,-6.7,-20.1,0.3
COc1ccc(NS(=O)(=O)c2ccc(N3CCCCS3(=O)=O)cc2)cc1Cl,-0.4,-2.6%,19.8,-0.4,-30.3*,1.1
COc1cc(OC)c(C#N)c(S(=O)(=O)Cc2ccccc2)c1,10.6,-0.7%,1.5,-0.1,-10.8,-0.1
COC(=O)c1cccc(NC(=O)Nc2ccc(Cl)cc2)c1,-10.5,7.0%,25.5,-3.4,-34.5*,3.0
Cc1c(CCC(=O)NCc2cccc(Cl)c2)c(=O)oc2c(C)c(O)ccc12,-12.5,5.6%,-0.8,-0.1,-11.4,-0.7
Cc1ccc(S(=O)(=O)NCCN2CCOCC2)cc1,-7.8,-0.3%,8.7,-2.8,-11.2,0.2
CCn1c(SCC(=O)N2CC(C)OC(C)C2)nc2c([nH]c3ccccc32)c1=O (centres undefined),-6.4,nt,2.4,3.2,-0.4,0.7
Cc1ccc(NS(=O)(=O)c2ccc(C(=O)NCc3ccccn3)cc2)cc1,-0.6,nt,40.0*,-8.4,-29.7,6.5
Cc1c(CN2CCC(CO)(Cc3cccc(C(F)(F)F)c3)CC2)c2ccccc2n1C,11.2,-1.5%,82.5*,-0.7,6.9,0.2

# High-throughput results deposited in PubChem BioAssay by National Center for Advancing Translational Sciences (NCATS).
